# Most compounds without a hit are left out; they make up all but 2.8% or so of the library.
# Pol kappa inh: DNA polymerase kappa (human) inhibition | Q9UBT6 | purified Pol kappa, fluorescent DNA synthesis assay, 10 min | Potency, µM (doses to about 107 µM), without a hit: top-dose activity, negative = inhibition, usual class: inhibitors | 400,000 compounds, 0.53% hits; further: potency means the concentration at half of the fitted maximal effect; on the % scale 0 is the no-effect control and ±100 the full control effect
#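 First, compounds were pin-transferred onto 10 nM Pol kappa. After 15 min at room temperature, substrate was added to 50 nM final. Fluorescence was then measured kinetically at 0 and 10 min.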
# Pol beta inh: blocks human DNA polymerase beta activity; 340,000 compounds, 1.3% hits; AID 485314; Potency, µM (highest dose often 114 µM), inactives show at the highest dose activity change, negative = inhibition, usual class: inhibitors; Pol beta primer extension/strand displacement, fluorescence kinetic; P06746; further: potency means the concentration at half of the fitted maximal effect; on the % scale 0 is the no-effect control and ±100 the full control effect
#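 Human Pol beta at 10 nM; strand-displacement substrate 50 nM final. Compound exposure 15 min at room temperature before start, reaction 10 min at room temperature.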
# POLI inh: inhibitors of human DNA polymerase iota. Q9UNA4. Pol iota fluorescent replication assay, 10 min. Potency, µM (top dose mostly 115 µM), for inactives: at the highest dose activity, negative = inhibition, actives largely listed as inhibitors. 390,000 compounds, 1% hits. AID 588590; further: potency means the concentration at half of the fitted maximal effect
#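 Fluorescent replication assay read twice, at 0 min and 10 min after adding 50 nM (final) substrate. Enzyme (10 nM) and compounds were first incubated 15 min at room temperature; enzyme-free buffer wells were negative controls.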
# PI5P4K alpha inh: PI5P4K alpha (human) kinase inhibition; max response, %; P48426; AID 652105; PI5P4Kalpha enzyme, ADP-Glo luminescence, 60 min; stronger effect = lower value; 330,000 compounds, 1.2% hits; active means max response of -50% or lower; inconclusive means between -30% and -50%; inactive means -30% or higher; further: value at the top dose of about 77 µM; on the % scale 0 is the no-effect control and ±100 the full control effect
#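 Single end-point luminescence (ADP-Glo) quantified ADP from PI5P4Kalpha turnover; ATP 5 microM final, 1 h at RT, 0.1% CHAPS and 0.28 mM EGTA in HEPES pH 7.4.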
# PI4K2A inh: inhibitors of human PI4K2A; 420,000 compounds, 0.13% hits; purified PI4K2A, ADP-Glo luminescence, 1 h; stronger effect = lower value; Q9BTU6; activity change, negative = inhibition, % at 76.9 µM; in the data active means activity change below about -50%; inconclusive means mostly about -30% to -49%;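 further: -100% = wells without enzyme as full effect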
#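 ADP-Glo luminescence measured ADP generated by PI4K2A enzyme (4 ug/mL before mixing) with 1.2 mM PI substrate (pre-mix) and 300 microM ATP (pre-mix). Tris pH7.5 buffer with MgCl2, Triton X-100; 1 h reaction at ambient temperature.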
# POLH inh: blocks human DNA polymerase eta activity; recombinant Pol eta, fluorescent DNA replication assay; Potency, µM (top dose mostly 114 µM), for the others: at the top dose activity change, negative = inhibition, actives largely listed as inhibitors; 390,000 compounds, 1.2% hits; further: potency means the concentration at half of the fitted maximal effect; on the % scale 0 is the no-effect control and ±100 the full control effect
# Target sequence (Q9Y253 whole entry, looked up): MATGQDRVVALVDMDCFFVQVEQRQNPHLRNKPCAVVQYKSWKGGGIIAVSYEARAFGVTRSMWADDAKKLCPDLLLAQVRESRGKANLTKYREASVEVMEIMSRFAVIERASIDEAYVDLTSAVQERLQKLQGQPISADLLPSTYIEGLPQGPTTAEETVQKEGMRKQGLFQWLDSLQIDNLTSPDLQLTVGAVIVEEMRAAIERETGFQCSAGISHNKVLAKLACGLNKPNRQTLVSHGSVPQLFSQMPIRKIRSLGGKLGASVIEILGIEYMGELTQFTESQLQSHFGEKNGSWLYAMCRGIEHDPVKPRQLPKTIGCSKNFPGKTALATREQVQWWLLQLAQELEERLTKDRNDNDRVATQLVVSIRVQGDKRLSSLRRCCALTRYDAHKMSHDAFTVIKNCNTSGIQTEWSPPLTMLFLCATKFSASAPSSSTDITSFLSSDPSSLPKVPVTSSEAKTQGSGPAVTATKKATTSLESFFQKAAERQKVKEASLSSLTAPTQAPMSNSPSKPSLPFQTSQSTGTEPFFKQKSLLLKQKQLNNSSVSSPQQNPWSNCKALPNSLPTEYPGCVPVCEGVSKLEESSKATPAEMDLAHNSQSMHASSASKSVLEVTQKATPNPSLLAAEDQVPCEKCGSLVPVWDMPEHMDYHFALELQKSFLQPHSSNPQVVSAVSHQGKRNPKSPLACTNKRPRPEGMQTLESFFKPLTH
#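 Pol eta (10 nM) was preincubated with compounds for 15 min at room temperature, after which fluorescent replication substrate (50 nM final) was added to start the reaction. Fluorescence was read kinetically at 0 and 10 min.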
# Numbers without * were called inactive; ? = inconclusive; · = not tested or not shown; [ ] = remark or other dose. Unless noted, the call rests on the fitted dose curve; in most records, active means well fitted inhibition curve with a large enough effect; inconclusive means small, poorly fitted or top-dose-only effect, or another doubt; inactive means no such curve, though single readings can be large or run the other way.
SMILES,Pol kappa inh,Pol beta inh,POLI inh,PI5P4K alpha inh,PI4K2A inh,POLH inh
Oc1ccc(NCc2cccs2)cc1,-12%,43%,32µM*,1,?,-18%
COc1ccccc1C(=O)N1CCCCC1CCN1CCOCC1 (stereo not drawn),-19%,-30%,8%,·,-2,-23%
CC1Cc2ccccc2N1S(=O)(=O)c1cccc(C(=O)N2CC(=O)Nc3ccccc32)c1 (stereo not drawn),-14%,40µM*,11%,-7,3,-14%
C[C@@H]1[C@@H](Sc2ccccc2)CC(=O)O[C@@H]1c1ccc(-c2ccccc2)cc1,9%,·,?,10,-63*,-3%
COc1ccc(Cl)cc1NC(=O)c1cc(S(=O)(=O)N(C)Cc2ccccc2)ccc1F,-6%[60.1 µM],3%,?,·,3,-7%
Cc1ccc(S(=O)(=O)/N=C2\C=C(Nc3ccc(O)cc3)C(=O)c3ccccc32)cc1,-38%,·,45µM*,-15,?,?
CCOC(=O)CSC1=NC(=O)/C(=C/c2ccc(OC)cc2)S1,-3%,1%,11%,-51*,1,-2%
CC[N+]1(CC(=O)c2ccc(Br)cc2)CCCCC1,5%,·,-6%,·,·,·
COc1ccccc1-c1nccc(NCc2cccs2)n1,1%[60.1 µM],·,·,·,·,·
Cc1ccc(C(=O)N/N=C\C2CC=CCC2)cc1[N+](=O)[O-] (stereo not drawn),1%,29%,29%,-7,1,89µM*
CCCCNC(=O)c1cc2c(-c3ccc(Cl)cc3)nn(C)c2s1,9%,1%,-2%,-2,8,-16%
Cc1c(F)cc2c(=O)c(C(=O)O)cn3c2c1CCC3C (stereo not drawn),·,·,·,·,1,·
CCCCCCCCCCCCCCCC[N+](C)(C)CCl,-3%,·,-13%,-53*,-1,-22%
O=c1[nH]c(=O)c2[nH]c(=O)n(-c3ccccc3)c2[nH]1,-23%,·,-9%,-57*,-14,-3%
C=CCNC(=O)CN1CCC(O)(c2ccc(F)cc2)CC1,-10%[60.1 µM],-2%,100µM*,·,1,-13%
Cc1cc(NC2CCCCC2)nc(-n2nc(C)cc2C)n1,1%[60.1 µM],·,·,·,-1,·
Cc1[nH]n(-c2ccccc2)c(=O)c1N=Nc1ccc2c(c1)OCCO2,-9%,?,6%,16,-6,1%
COc1ccc(C2CC(=O)N3CN(C4CCCCC4)CSC3=C2C#N)cc1 (stereo not drawn),-12%,-2%,?,·,-4,-24%
COCCn1c(SCC(=O)NCc2ccco2)nc2cccnc21,-21%,45µM*,?,-10,-4,?
COCCN(CCOC)C(=O)c1cc2c(=O)n3ccccc3nc2n1C,-22%,10µM*,?,·,-1,-14%
Cc1ccc(-n2c(-c3ccc(Br)cc3)c[n+]3c2CCc2ccc4cccnc4c2-3)cc1,-1%,50µM*,-3%[58.9 µM],·,-4,-9%
O=[N+]([O-])c1ccc(Cl)c(-c2ccc(/C=N/c3c(-c4ccco4)nc4ccccn34)o2)c1,-13%,50µM*,?,?,?,-22%
COC(=O)c1sccc1NC(=O)Nc1ccc(OC)cc1,-10%,38%,51%,?,-57*,-21%
COc1ccc(Cl)cc1NC(=O)C1Cc2ccccc2CN1S(C)(=O)=O (stereo not drawn),-35%,?,56µM*,?,-5,?
O=C(O)CC(O)CC(O)/C=C/c1c(C2CC2)nc2ccccc2c1-c1ccc(F)cc1 (stereo not drawn),2%[60.1 µM],·,·,·,·,·
SMILES,Pol kappa inh,Pol beta inh,POLI inh,PI5P4K alpha inh,PI4K2A inh,POLH inh
CCOC(=O)C1=C(C)N=C2c3ccccc3C(=O)C2C1c1ccc(Cl)cc1 (stereo not drawn),-18%,9%,12%,·,4,-11%
O=C(CSc1nc2ccccc2o1)NC(=O)NCc1ccco1,-17%,-4%,-9%,-14,-3,?
Cc1ccc(S(=O)(=O)N2CCN(C(=O)c3ccco3)CC2)cc1,-1%,0%,158%,0,1,-14%
O=C1CC(=O)CC(c2ccccc2)C1,-2%,15%,-9%,-1,-3,3%
Cc1ccccc1NC(=O)Cc1nc(COC(=O)c2ccc(Cl)nc2)cs1,6%,·,25%,1,-1,0%
COC(=O)c1ccc(/C=C2\CCn3c2nc2cc(C(=O)O)ccc2c3=O)cc1,-3%,7%,?,-15,-4,-3%
Cc1csc(=O)n1CC(=O)OCC(=O)Nc1ccc(F)c(F)c1F,·,·,·,1,-1,0%
Cc1cc(C(=O)CSc2nnc(-c3ccncc3)n2-c2ccccc2)c(C)n1C,-24%,45µM*,18µM*,·,-7,?
COc1cc2nc(N3CCOCC3)nc(NC3CC3)c2cc1OC,-5%,·,27%,·,·,·
O=C1/C(=C/c2ccncc2)SC(=S)N1Nc1ccccc1,-6%,-2%,?,-11,-9,-1%
CCCc1nn2c(=O)cc(COC(=O)c3ccccc3NC(=O)C3CCCCC3)nc2s1,-2%[60.1 µM],-2%,-19%,·,-1,-5%
COc1ccc(C(C(=O)Nc2ccc(F)cc2)N2CCN(CC(=O)N3CCCC3)CC2)cc1 (stereo not drawn),·,·,·,2,-5,·
O=c1cc(CSc2n[nH]c(-c3ccncc3)n2)nc2sccn12,?,10µM*,50µM*,?,-4,?
CNC(=O)CN(CCN(CCN(CC(=O)[O-])CC(=O)NC)CC(=O)[O-])CC(=O)[O-].O.[Gd+3],·,·,·,·,4,·
CCOc1ccc(/C=C2\SC(=S)N(NS(=O)(=O)c3ccc(C)cc3)C2=O)cc1OC,-28%,-17%,-16%,2,-5,?
C[n+]1cccc2ccc3c(c21)OC(N)=C(C#N)C3c1ccccc1 (stereo not drawn),-16%,3%,18µM*,-12,?,-3%
CCOc1ccccc1C(O)C1=CC(=O)c2ccccc2C1=O (stereo not drawn),?,·,6.3µM*,?,-6,3.2µM*
CN1CCN(c2ncc3nc(-c4cccs4)c(=O)n(CCc4ccccc4)c3n2)CC1,0%[60.1 µM],·,·,·,·,·
CCN1CCN(C(=O)c2cc(-c3ccco3)nc3ccccc23)CC1,?,·,40µM*,-19,-8,35µM*
Cc1ccc(S(=O)(=O)c2nc(-c3ccco3)oc2SCC(C)C)cc1,1%,-9%,-22%,·,-3,-8%
CCN1CCCC1CNC(=O)c1cc2c(-c3ccc(Cl)cc3)nn(C)c2s1 (stereo not drawn),-20%,35µM*,?,-2,5,4%
COC(=O)c1ccc(-c2ccc(/C=N/N3C(=O)C4C5C=CC(CC5)C4C3=O)o2)cc1 (stereo not drawn),-11%,?,56%,2,2,-3%

# Source: PubChem BioAssay (National Center for Advancing Translational Sciences (NCATS))
